Reference: PubChem BioAssay (EPA / NIEHS)
Records with an inconclusive call do not appear. Calls of active or inactive are those of the source. The calls were made as follows, unless noted: active = hit-call score of the fitted dose curve at least 0.9, where 1 is the maximum; inconclusive = response in the unintended direction; inactive = score below 0.9.

Key:
[1] = target: Estrogen receptor (Homo sapiens) + Estrogen receptor beta (Homo sapiens) (UniProt P03372+Q92731); assay: OT_ER_ERaERb_1440: Odyssey Thera (OT) 24-hour HEK293T Protein-Complementation Assay for Estrogen Receptor-alpha/-beta Homodimer (AID 2283356);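 also: heteromer of ER alpha and ER beta binding domains; hits raise reporter fluorescence and both agonists and antagonists give an increase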
How it was run: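 24 h exposure; HEK293T PCA cells with ERα/ERβ LBD fragments; signal rise in nuclear or whole-cell fluorescence over vehicle.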

[2] = target: Estrogen receptor beta (Homo sapiens) (UniProt Q92731); assay: OT_ER_ERbERb_0480: Odyssey Thera (OT) 8-hour HEK293T Protein-Complementation Assay for Estrogen Receptor-beta/-beta Homodimer (AID 2283357);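 also: active means signal gain over DMSO baseline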
How it was run: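 Homodimerization of ER-beta LBD measured by protein-fragment complementation in HEK293T; 8 h dosing; fixed, Draq5 counterstain; fluorescence intensity gain over DMSO baseline, positive fitting direction; laser scanning cytometry.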

[3] = target: Retinoic acid receptor alpha (Homo sapiens) (UniProt P10276); assay: NVS_NR_hRAR_Antagonist: NovaScreen (NVS) Nuclear Receptor Binding Assay for human Retinoic Acid Alpha Receptor Antagonism (RAR) (AID 2283358)
How it was run: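 Read-out: time-resolved FRET binding signal, 2 h post-dose, cell-free extracted protein. Antagonism scored as signal loss versus DMSO negative control. Primary single-concentration screen at 25 uM in duplicate; concentration series for actives.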

[4] = target: human Peroxisome Proliferator-activated Receptor alpha (PPARa), PPARA (gene 5465) (UniProt Q07869); assay: NVS_NR_hPPARa: NovaScreen (NVS) Nuclear Receptor Binding Assay for human Peroxisome Proliferator-activated Receptor alpha (PPARa) (AID 2283359);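 also: activity means loss of TR-FRET signal versus DMSO baseline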
How it was run: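 TR-FRET signal measured at 1 h post-dosing; loss-of-signal versus DMSO negative control taken as activity. Extracted gene-protein, cell-free format. Initial single-point duplicates at 25 uM, then concentration-response retests.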

[5] = target: Nuclear receptor subfamily 1 group I member 2 (Homo sapiens) (UniProt O75469); assay: NVS_NR_hPXR: NovaScreen (NVS) Nuclear Receptor Binding Assay for human Pregnane X Receptor (PXR) (AID 2283365);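 also: a drop in FRET signal versus DMSO baseline means the compound binds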
How it was run: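 Read-out: TR-FRET, human PXR, 2 h post-dosing, cell-free. Loss of signal vs DMSO taken as binding activity; 25 uM primary, concentration series secondary.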

[6] = target: Peroxisome proliferator-activated receptor gamma (Homo sapiens) (UniProt P37231); assay: NVS_NR_hPPARg: NovaScreen (NVS) Nuclear Receptor Binding Assay for human Peroxisome Proliferator-activated Receptor gamma (PPARg) (AID 2283370)
How it was run: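 Extracted receptor protein, cell-free; compound incubated 2 h then fluorescence polarization read. Baseline: DMSO. Actives from 25 uM duplicate screen re-run across concentrations.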

[7] = target: Estrogen receptor beta (Homo sapiens) (UniProt Q92731); assay: OT_ER_ERbERb_1440: Odyssey Thera (OT) 24-hour HEK293T Protein-Complementation Assay for Estrogen Receptor-beta/-beta Homodimer (AID 2283380);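 also: scored as signal increase over DMSO baseline for both agonists and antagonists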
How it was run: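 HEK293T cells stably expressing ER beta LBD (aa 310-547) homodimer fragment-complementation reporter, dosed 24 h. Cells formaldehyde-fixed, Draq5-stained; gain in nuclear (agonist) or nuclear plus cytoplasmic (antagonist) fluorescence versus DMSO read by laser scanning cytometry.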

[8] = target: Estrogen receptor (Homo sapiens) (UniProt P03372); assay: OT_ERa_GFPERaERE_0480: Odyssey Thera (OT) 8-hour HeLa Transcription Induction Assay for Estrogen Receptor (AID 2283381; active = hit-call score of the fitted dose curve at least 0.9, where 1 is the maximum; inactive = score below 0.9)
How it was run: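 An 8 h HeLa transcription-induction format with a GFP reporter under ERE control, read by fluorescence microscopy; single endpoint fitted positively with DMSO as baseline.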

[9] = target: Retinoic acid receptor alpha (Homo sapiens) (UniProt P10276); assay: NVS_NR_hRARa_Agonist: NovaScreen (NVS) Nuclear Receptor Binding Assay for human Retinoic Acid Alpha Receptor Agonism (RAR) (AID 2283361)
How it was run: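 TR-FRET signal, 2 h post-dosing; cell-free extracted protein; DMSO = baseline, positive fitting direction; 25 uM single-point duplicate, then concentration series for actives.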

[10] = target: rat Androgen Receptor (AR), Ar (gene 24208) (UniProt P15207); assay: NVS_NR_rAR: NovaScreen (NVS) Nuclear Receptor Binding Assay for rat Androgen Receptor (AR) (AID 2283366)
How it was run: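 Actives from a duplicate single-concentration (25 uM) primary run went on to concentration series. Displacement of radioligand was counted by filtration and scintillation, 18 h post-dose, using prostate extracts from testosterone-pretreated rats, with DMSO as baseline.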

[11] = target: Agonist Androgen Response Element (ARE), AR (gene 367) (UniProt P10275); assay: OT_AR_ARELUC_AG_1440: Odyssey Thera (OT) 24-hour CHO-K1 Luciferase Assay for Agonist Androgen Response Element (ARE) (AID 2283379)
How it was run: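 Gain-of-signal reporter endpoint: cells (CHO-K1, hamster) are treated 24 h, luciferin/ATP reagent added, and luminescence compared with DMSO baseline.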

[12] = target: guinea pig Sigma Receptor, Non-selective Binding, SIGMAR1 (gene 100135589) (UniProt Q60492); assay: NVS_OR_gSIGMA_NonSelective: NovaScreen (NVS) Nuclear Receptor Binding Assay for guinea pig Sigma Receptor, Non-selective Binding (AID 2283367)
How it was run: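 Membranes from guinea pig brain incubated with radioligand and test chemical for 1 h, then filtered and scintillation-counted. Duplicate primary testing at 25 uM, with concentration-series follow-up for actives.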

[13] = target: human Dopamine Transporter (DAT), SLC6A3 (gene 6531) (UniProt Q01959); assay: NVS_TR_hDAT: NovaScreen (NVS) Transporter Assay for human Dopamine Transporter (DAT) (AID 2283374);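 also: activity means loss of bound radioligand signal relative to DMSO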
How it was run: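 hDAT membranes + tritiated/iodinated radioligand, competitive displacement; 1 h; filter scintillation readout. Single conc 25 uM (duplicate), then conc-response for actives. DMSO = negative control.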

[14] = test system: guinea pig Dopamine Transporter (DAT), gene 100714898; assay: NVS_TR_gDAT: NovaScreen (NVS) Transporter Assay for guinea pig Dopamine Transporter (DAT) (AID 2283369);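 also: active compounds lower bound radioligand signal relative to DMSO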
How it was run: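 Primary pass: duplicate wells at 25 uM, threshold e.g. 30% inhibition. Follow-up: singleton concentration-response, highest 50 uM. Radioligand binding on guinea pig striatal membranes, 2 h, filtration scintillation detection.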

[15] = target: human Norepinephrine Transporter (NET), SLC6A2 (gene 6530) (UniProt P23975); assay: NVS_TR_hNET: NovaScreen (NVS) Transporter Assay for human Norepinephrine Transporter (NET) (AID 2283377);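 also: cell-free membrane protein extracted from CHO cells expressing human NET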
How it was run: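 CHO cell extracts expressing the transporter; tritiated or iodinated tracer displaced competitively; filtration plus scintillation readout at 1 h. Single-point duplicates at 25 uM, concentration series for follow-up; activity = signal drop relative to DMSO.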

Sequence of Estrogen receptor (Homo sapiens) (P03372 whole entry, looked up): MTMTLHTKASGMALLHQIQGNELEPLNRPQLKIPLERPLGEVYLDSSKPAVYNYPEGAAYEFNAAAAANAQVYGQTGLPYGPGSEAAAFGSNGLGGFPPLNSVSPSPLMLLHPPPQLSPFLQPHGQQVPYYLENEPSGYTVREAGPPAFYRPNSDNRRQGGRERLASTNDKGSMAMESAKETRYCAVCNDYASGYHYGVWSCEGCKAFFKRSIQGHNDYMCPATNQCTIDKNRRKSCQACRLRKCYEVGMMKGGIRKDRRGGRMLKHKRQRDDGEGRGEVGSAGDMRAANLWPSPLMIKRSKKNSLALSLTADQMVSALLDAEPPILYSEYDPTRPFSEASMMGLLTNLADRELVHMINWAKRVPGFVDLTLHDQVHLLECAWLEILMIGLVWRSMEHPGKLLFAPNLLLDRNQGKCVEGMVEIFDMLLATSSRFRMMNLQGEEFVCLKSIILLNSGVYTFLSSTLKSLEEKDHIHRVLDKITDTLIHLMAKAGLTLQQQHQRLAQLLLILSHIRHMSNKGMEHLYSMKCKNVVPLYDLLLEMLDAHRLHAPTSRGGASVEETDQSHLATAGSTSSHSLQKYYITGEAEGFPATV
Sequence of Estrogen receptor (Homo sapiens) + Estrogen receptor beta (Homo sapiens) (P03372 whole entry, looked up, the tested form may be a part): as the sequence (P03372 whole entry, looked up) above
Sequence of Estrogen receptor (Homo sapiens) + Estrogen receptor beta (Homo sapiens) (Q92731 whole entry, looked up, the tested form may be a part): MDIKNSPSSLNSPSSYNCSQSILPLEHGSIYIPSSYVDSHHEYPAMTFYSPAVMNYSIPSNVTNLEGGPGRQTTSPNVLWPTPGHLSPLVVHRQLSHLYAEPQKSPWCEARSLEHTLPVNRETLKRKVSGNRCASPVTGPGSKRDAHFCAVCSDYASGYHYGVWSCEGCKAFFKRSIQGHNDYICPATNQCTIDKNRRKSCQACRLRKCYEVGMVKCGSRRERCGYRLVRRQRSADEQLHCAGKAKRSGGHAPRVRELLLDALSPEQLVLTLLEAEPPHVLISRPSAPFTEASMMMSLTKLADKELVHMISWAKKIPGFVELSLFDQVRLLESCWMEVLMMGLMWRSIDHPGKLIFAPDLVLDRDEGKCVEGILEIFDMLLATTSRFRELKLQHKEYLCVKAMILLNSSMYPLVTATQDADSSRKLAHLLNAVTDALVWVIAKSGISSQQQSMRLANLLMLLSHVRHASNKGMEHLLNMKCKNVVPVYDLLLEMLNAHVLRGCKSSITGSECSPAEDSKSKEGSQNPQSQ
Sequence of human Dopamine Transporter (DAT), SLC6A3 (gene 6531) (Q01959 whole entry, looked up): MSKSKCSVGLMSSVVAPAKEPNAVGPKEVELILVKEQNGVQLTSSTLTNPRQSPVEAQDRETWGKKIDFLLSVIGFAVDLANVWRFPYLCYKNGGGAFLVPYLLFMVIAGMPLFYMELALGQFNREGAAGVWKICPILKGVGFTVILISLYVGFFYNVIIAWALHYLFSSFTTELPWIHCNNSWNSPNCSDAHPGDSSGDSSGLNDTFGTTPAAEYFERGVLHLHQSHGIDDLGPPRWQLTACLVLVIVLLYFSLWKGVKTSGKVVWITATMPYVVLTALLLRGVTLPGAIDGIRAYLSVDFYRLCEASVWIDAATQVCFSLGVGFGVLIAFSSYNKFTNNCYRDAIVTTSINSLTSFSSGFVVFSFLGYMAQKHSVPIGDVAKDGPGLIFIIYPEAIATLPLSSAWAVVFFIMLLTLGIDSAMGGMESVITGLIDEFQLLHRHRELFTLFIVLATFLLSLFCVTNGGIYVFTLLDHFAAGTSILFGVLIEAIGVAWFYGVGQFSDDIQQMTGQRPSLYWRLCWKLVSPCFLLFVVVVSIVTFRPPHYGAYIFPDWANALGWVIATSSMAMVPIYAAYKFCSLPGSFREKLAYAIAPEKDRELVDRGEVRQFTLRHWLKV
Sequence of Peroxisome proliferator-activated receptor gamma (Homo sapiens) (P37231 whole entry, looked up): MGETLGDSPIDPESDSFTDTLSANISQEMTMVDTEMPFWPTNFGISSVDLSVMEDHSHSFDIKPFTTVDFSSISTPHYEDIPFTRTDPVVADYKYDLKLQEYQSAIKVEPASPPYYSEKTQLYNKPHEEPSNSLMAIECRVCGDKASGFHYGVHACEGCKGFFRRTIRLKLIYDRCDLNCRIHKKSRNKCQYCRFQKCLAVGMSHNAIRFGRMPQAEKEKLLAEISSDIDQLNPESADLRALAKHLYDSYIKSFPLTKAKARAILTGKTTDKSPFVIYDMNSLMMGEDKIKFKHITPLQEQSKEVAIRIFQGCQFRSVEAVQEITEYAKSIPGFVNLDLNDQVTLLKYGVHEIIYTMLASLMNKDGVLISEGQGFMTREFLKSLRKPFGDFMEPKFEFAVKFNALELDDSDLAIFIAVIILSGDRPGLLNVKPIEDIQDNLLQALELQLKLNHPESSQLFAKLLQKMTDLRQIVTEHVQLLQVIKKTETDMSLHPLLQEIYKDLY
Sequence of Estrogen receptor beta (Homo sapiens) (Q92731 whole entry, looked up, the tested form may be a part): as the sequence (Q92731 whole entry, looked up, the tested form may be a part) above
Sequence of Agonist Androgen Response Element (ARE), AR (gene 367) (P10275 whole entry, looked up): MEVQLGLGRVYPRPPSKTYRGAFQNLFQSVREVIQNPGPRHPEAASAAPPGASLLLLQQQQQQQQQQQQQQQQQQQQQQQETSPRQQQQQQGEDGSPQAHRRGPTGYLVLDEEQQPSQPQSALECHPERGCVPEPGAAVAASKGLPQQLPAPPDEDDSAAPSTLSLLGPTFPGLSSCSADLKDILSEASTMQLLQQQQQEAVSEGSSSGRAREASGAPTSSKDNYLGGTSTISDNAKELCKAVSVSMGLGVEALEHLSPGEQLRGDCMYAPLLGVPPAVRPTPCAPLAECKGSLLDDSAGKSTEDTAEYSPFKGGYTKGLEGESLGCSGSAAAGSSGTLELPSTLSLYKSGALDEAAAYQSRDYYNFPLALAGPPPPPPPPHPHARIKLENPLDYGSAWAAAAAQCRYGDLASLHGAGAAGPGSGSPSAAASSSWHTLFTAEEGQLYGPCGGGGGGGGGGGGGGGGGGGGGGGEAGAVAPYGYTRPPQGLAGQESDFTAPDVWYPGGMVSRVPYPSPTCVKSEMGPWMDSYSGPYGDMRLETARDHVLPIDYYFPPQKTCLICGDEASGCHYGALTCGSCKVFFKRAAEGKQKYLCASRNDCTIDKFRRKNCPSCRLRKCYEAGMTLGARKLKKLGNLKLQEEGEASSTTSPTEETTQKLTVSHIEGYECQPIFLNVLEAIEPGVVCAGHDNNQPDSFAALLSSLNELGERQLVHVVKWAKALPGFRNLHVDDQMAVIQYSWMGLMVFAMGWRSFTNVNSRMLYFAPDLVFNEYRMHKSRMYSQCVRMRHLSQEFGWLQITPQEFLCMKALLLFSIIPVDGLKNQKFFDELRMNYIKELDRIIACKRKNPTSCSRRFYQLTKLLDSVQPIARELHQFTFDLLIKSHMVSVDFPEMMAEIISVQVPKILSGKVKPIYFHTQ
Sequence of human Norepinephrine Transporter (NET), SLC6A2 (gene 6530) (P23975 whole entry, looked up): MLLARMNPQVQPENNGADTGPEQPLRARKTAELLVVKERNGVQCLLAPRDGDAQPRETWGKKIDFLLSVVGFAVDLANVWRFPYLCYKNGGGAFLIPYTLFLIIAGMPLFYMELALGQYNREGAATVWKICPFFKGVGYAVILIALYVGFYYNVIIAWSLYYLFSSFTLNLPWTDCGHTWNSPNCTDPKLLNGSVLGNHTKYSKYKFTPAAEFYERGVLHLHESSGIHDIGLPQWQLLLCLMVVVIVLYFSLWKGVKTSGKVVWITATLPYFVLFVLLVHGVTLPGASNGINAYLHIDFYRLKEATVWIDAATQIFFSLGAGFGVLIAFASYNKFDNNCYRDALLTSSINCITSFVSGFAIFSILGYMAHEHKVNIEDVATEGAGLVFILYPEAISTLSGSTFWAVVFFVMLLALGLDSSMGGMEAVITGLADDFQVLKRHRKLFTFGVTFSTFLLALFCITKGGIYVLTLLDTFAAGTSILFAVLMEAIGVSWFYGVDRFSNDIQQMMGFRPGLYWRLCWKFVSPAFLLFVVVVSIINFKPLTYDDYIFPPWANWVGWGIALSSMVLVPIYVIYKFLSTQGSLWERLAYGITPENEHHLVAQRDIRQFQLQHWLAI

CCCCCCCC/C=C\CCCCCCCC(=O)OCCO
outcome [1]: inactive
outcome [2]: inactive
outcome [3]: inactive
AC50 [4]: 12.5 µM (active)
outcome [5]: inactive
outcome [6]: inactive
outcome [7]: inactive
outcome [8]: inactive

O=C(C(Cl)Cl)N1CCOC12CCCCC2
outcome [1]: inactive
outcome [2]: inactive
outcome [6]: inactive
outcome [7]: inactive
outcome [8]: inactive

O=C(C=Cc1ccccc1)OCc1ccccc1
outcome [1]: inactive
outcome [2]: inactive
outcome [7]: inactive
outcome [8]: inactive

Cn1c([N+](=O)[O-])cnc1COC(N)=O
outcome [1]: inactive
outcome [2]: inactive
outcome [7]: inactive
outcome [8]: inactive

CCCCCCCC[N+](C)(CCCCCCCC)CCCCCCCC
AC50 [9]: 4.37 µM (active)

CC(C)c1ccc2c(C(C)C)cc(C(C)C)c(S(=O)(=O)O)c2c1
AC50 [10]: 7.33 µM (active)
outcome [11]: inactive

S=C(NC1CCCCC1)NC1CCCCC1
AC50 [12]: 5.93 µM (active)

CCCCCCCCCCCCCCCC[N+](C)(C)CC
AC50 [12]: 1.23 µM (active)
AC50 [13]: 1.82 µM (active)

COc1ccc2nc(N)sc2c1
outcome [14]: inactive

c1ccc2c(c1)ccc1ncccc12
AC50 [14]: 34.7 µM (active)
AC50 [13]: 16.4 µM (active)

CCCCC/C=C\CCC=O
outcome [6]: inactive
AC50 [11]: 1.31 µM (active)

CC(C)=CC1CC(C)CCO1 (stereo not given)
outcome [13]: inactive

O=C(Nc1ccccc1SSc1ccccc1NC(=O)c1ccccc1)c1ccccc1
outcome [15]: inactive

O=[N+]([O-])c1ccc(CO)cc1
outcome [15]: inactive
